# Tests used:
# Experiment in all cases: DAPPL (digital affinity profiling via proximity ligation, sequencing); 10 mM Tris-HCl pH 7.5, 50 mM NaCl, 1 mM DTT, 4% glycerol, room temperature, 30 min; GST-TFs on glutathione beads, 16-mer random dsDNA library, 0.1% formaldehyde crosslink after washing; high values mean tight binding
# FLI1 = target: T1, FLI1 (Homo sapiens, UniProt Q01543 1-452); details: protein: recombinant; tags: N-terminal GST; dsDNA, one strand shown
# T1 sequence: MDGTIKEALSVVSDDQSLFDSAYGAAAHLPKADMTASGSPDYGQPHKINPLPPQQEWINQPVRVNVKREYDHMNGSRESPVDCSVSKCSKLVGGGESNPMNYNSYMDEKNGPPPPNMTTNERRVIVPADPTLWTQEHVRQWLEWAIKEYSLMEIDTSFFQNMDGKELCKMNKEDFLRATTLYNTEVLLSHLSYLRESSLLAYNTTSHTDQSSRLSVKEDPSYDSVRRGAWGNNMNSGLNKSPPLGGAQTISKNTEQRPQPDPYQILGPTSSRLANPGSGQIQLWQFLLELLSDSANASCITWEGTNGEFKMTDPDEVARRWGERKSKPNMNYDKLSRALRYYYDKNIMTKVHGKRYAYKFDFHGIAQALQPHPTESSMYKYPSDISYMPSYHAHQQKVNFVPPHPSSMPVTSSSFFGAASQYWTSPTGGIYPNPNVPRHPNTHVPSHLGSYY
# In short: (§1)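 Human transcription factors carrying a GST fusion were produced in yeast, bound to glutathione beads, tagged with DNA barcodes and pooled together with a tag-only sample. Each pool was held with 200 nmole of a random double-stranded 16-mer DNA library in Tris/NaCl/DTT/glycerol buffer for 30 min at room temperature, then washed, crosslinked in 0.1% formaldehyde, proximity-ligated with BsaI/T4 ligase (1 h, 37 °C), PCR-amplified and sequenced on an Illumina NextSeq500. Binding signal is the read frequency of each hexamer for a given factor divided by its frequency in the tag-only sample.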
# ELK1 = target: T2, ELK1 (Homo sapiens, UniProt P19419 1-428); details: protein: recombinant; tags: N-terminal GST; dsDNA, one strand shown
# T2 sequence: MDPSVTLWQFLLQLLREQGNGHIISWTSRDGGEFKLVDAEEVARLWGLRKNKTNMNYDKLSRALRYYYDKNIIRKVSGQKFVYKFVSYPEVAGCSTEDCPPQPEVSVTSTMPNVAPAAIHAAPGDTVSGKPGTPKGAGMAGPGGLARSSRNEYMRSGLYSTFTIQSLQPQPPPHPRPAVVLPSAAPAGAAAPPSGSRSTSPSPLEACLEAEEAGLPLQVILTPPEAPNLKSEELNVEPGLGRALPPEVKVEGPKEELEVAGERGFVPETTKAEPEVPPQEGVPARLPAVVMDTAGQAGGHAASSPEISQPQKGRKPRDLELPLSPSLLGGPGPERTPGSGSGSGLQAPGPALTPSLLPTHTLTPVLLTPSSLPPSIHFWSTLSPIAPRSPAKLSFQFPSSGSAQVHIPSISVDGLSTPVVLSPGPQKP
# In short: as §1
# GABPA = target: T3, GABPA (Homo sapiens, UniProt Q06546 1-454); details: protein: recombinant; tags: N-terminal GST; dsDNA, one strand shown
# T3 sequence: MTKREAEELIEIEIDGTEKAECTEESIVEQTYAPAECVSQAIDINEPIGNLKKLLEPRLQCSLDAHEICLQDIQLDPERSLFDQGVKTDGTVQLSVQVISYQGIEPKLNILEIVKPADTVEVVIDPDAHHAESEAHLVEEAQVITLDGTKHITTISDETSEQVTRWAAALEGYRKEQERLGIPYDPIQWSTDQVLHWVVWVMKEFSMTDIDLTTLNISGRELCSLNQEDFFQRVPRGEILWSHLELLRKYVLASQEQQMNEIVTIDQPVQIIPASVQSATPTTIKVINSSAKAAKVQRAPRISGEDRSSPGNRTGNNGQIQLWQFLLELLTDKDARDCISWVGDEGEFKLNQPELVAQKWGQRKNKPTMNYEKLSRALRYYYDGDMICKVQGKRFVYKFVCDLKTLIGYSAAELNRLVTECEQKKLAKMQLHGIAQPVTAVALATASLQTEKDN
# In short: as §1
# ERG = target: T4, ERG (Homo sapiens, UniProt P11308 1-479); details: protein: recombinant; tags: N-terminal GST; dsDNA, one strand shown
# T4 sequence: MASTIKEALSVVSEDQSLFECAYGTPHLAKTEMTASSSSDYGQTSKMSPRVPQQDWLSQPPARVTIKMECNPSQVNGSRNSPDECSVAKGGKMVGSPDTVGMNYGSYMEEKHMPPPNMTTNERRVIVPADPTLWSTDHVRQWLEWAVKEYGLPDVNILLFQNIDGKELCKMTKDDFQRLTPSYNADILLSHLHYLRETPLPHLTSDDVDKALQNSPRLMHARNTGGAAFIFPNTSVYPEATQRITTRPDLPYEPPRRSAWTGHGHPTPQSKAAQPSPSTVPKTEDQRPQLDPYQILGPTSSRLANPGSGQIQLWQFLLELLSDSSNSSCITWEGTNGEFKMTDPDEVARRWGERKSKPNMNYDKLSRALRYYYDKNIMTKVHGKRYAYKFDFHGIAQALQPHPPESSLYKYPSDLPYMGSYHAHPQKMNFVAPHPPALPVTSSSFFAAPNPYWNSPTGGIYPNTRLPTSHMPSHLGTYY
# In short: as §1
# ELF1 = ELF1 (Homo sapiens, UniProt P32519 1-619); details: protein: recombinant; tags: N-terminal GST; dsDNA, one strand shown
# In short: as §1
# EHF = target: T5, EHF (Homo sapiens, UniProt Q9NZC4 1-300); details: protein: recombinant; tags: N-terminal GST; dsDNA, one strand shown
# T5 sequence: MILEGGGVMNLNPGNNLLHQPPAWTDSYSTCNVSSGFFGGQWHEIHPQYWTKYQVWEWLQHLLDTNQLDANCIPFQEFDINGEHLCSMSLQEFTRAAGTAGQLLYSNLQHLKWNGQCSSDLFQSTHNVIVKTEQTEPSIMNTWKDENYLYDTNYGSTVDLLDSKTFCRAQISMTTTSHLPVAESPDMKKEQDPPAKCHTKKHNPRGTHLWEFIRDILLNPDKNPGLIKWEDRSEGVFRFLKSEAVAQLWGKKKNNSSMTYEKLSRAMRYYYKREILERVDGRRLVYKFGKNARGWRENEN
# In short: as §1
# SPI1 = SPI1 (Homo sapiens, UniProt P17947 1-270); details: protein: recombinant; tags: N-terminal GST; dsDNA, one strand shown
# In short: as §1
# SPIB = SPIB (Homo sapiens, UniProt Q01892 1-262); details: protein: recombinant; tags: N-terminal GST; dsDNA, one strand shown
# In short: as §1
# ELK3 = target: T6, ELK3 (Homo sapiens, UniProt P41970 1-407); details: protein: recombinant; tags: N-terminal GST; dsDNA, one strand shown
# T6 sequence: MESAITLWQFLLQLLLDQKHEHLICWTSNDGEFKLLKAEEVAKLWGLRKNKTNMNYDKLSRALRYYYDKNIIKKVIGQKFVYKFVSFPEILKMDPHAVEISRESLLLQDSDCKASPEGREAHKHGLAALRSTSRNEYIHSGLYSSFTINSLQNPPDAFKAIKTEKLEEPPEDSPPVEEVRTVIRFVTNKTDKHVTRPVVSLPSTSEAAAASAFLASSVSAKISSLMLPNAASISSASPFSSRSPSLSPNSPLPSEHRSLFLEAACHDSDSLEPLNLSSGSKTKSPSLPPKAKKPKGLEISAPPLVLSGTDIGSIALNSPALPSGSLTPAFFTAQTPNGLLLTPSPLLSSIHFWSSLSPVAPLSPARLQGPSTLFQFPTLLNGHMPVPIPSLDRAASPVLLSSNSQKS
# In short: as §1
# FEV = target: T7, FEV (Homo sapiens, UniProt Q99581 1-238); details: protein: recombinant; tags: N-terminal GST; dsDNA, one strand shown
# T7 sequence: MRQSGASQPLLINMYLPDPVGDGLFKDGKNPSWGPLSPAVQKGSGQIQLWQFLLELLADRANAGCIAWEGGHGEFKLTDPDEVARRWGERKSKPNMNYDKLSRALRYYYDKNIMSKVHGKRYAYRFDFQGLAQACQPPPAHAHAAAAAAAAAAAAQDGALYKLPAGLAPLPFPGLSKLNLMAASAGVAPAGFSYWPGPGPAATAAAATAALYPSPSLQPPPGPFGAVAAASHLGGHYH
# In short: as §1
# ETV5 = ETV5 (Homo sapiens, UniProt P41161 1-510); details: protein: recombinant; tags: N-terminal GST; dsDNA, one strand shown
# In short: as §1
# HSF1 = HSF1 (Homo sapiens, UniProt Q00613 1-529); details: protein: recombinant; tags: N-terminal GST; chain copies: 3; dsDNA, one strand shown
# In short: as §1
# SPIC = target: T8, SPIC (Homo sapiens, UniProt Q8N5J4 1-248); details: protein: recombinant; tags: N-terminal GST; dsDNA, one strand shown
# T8 sequence: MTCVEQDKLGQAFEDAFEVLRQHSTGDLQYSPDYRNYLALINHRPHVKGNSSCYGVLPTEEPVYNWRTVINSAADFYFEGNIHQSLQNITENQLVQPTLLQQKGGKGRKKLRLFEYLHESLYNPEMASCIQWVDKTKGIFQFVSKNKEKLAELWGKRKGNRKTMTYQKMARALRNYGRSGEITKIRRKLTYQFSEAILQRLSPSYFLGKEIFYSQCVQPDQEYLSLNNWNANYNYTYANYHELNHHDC
# In short: as §1
# ELF4 = ELF4 (Homo sapiens, UniProt Q99607 1-663); details: protein: recombinant; tags: N-terminal GST; dsDNA, one strand shown
# In short: as §1
# ELK4 = target: T9, ELK4 (Homo sapiens, UniProt P28324-2 1-405); details: protein: recombinant; tags: N-terminal GST; dsDNA, one strand shown
# T9 sequence: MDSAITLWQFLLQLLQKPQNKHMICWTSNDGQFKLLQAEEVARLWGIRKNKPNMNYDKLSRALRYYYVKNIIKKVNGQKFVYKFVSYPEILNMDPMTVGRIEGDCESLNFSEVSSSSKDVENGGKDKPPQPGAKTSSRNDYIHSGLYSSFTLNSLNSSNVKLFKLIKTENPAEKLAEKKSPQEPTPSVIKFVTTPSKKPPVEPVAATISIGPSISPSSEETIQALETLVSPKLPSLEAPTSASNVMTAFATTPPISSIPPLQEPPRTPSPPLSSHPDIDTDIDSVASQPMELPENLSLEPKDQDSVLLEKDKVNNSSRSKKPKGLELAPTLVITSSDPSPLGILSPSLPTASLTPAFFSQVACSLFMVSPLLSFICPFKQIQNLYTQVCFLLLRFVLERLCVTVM
# In short: as §1
# ETV2 = target: T10, ETV2 (Homo sapiens, UniProt O00321 1-342); details: protein: recombinant; tags: N-terminal GST; dsDNA, one strand shown
# T10 sequence: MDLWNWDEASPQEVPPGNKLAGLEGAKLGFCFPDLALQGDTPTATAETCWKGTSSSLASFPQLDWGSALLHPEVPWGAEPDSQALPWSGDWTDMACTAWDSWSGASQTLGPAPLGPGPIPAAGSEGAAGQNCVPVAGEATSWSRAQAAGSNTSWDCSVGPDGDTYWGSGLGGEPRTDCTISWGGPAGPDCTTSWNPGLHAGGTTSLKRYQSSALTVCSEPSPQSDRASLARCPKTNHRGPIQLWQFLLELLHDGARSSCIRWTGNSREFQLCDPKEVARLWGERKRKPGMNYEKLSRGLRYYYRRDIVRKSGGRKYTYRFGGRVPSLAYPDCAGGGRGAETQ
# In short: as §1
# ELF3 = target: T11, ELF3 (Homo sapiens, UniProt P78545 1-371); details: protein: recombinant; tags: N-terminal GST; dsDNA, one strand shown
# T11 sequence: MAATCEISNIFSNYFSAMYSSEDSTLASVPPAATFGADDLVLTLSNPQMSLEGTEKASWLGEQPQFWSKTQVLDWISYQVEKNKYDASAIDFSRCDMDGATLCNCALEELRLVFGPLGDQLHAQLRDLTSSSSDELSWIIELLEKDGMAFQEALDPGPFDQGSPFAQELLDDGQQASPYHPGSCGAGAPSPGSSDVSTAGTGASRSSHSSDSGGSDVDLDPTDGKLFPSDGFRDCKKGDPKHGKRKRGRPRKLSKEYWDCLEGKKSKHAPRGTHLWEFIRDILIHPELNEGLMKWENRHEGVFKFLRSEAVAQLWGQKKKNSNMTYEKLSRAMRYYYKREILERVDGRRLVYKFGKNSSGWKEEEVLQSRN
# In short: as §1
# CRX = CRX (Homo sapiens, UniProt O43186 1-299); details: protein: recombinant; tags: N-terminal GST; dsDNA, one strand shown
# In short: as §1
# ETV1 = ETV1 (Homo sapiens, UniProt P50549 1-477); details: protein: recombinant; tags: N-terminal GST; dsDNA, one strand shown
# In short: as §1
# Chain of CRX (O43186 whole entry): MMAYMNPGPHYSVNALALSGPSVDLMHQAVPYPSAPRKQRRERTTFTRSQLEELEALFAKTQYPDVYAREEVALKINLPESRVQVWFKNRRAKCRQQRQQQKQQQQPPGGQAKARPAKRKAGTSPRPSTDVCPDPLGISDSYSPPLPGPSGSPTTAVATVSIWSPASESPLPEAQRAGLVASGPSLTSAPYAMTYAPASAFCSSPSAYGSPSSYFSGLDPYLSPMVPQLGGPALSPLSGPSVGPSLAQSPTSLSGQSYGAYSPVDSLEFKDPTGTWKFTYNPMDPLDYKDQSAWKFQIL
# Chain of ETV5 (P41161 whole entry): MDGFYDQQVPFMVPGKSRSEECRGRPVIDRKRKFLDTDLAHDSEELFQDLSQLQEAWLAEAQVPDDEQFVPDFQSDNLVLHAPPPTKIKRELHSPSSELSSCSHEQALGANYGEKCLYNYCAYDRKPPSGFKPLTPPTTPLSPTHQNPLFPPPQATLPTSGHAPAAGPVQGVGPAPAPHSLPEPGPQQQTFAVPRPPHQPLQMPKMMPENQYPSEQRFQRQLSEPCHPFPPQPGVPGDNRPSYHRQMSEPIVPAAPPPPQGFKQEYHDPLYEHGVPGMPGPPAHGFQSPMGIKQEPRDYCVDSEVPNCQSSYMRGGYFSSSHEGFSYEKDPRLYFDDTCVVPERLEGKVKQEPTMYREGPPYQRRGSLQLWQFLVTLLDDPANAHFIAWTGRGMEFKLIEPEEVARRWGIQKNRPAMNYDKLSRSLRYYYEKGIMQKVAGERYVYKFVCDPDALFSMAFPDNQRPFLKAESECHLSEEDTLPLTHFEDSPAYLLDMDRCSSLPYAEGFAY
# Chain of ELF1 (P32519 whole entry): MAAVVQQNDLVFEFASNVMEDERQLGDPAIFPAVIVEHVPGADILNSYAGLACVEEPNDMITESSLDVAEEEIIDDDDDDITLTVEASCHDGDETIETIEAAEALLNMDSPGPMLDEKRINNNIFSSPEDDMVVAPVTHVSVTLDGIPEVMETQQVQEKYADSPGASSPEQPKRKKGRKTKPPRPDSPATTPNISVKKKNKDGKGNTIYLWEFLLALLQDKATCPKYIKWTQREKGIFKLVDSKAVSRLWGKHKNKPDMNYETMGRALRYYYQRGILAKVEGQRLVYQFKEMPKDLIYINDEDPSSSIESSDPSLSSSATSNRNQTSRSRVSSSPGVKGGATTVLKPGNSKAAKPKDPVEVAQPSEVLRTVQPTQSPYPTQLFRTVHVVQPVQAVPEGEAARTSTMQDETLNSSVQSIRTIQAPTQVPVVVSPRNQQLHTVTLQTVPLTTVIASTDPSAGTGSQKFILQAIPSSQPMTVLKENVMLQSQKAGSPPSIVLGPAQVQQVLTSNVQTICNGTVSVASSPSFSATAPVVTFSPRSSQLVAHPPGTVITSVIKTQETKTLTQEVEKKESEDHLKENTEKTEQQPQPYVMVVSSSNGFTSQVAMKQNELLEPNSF
# Chain of SPIB (Q01892 whole entry): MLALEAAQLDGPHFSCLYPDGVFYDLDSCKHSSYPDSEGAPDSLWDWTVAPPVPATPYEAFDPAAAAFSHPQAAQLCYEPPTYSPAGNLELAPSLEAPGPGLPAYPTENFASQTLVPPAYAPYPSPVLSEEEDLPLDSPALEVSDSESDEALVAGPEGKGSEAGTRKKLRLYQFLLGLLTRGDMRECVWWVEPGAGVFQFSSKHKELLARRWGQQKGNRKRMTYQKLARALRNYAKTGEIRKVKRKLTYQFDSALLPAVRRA
# Chain of ETV1 (P50549 whole entry): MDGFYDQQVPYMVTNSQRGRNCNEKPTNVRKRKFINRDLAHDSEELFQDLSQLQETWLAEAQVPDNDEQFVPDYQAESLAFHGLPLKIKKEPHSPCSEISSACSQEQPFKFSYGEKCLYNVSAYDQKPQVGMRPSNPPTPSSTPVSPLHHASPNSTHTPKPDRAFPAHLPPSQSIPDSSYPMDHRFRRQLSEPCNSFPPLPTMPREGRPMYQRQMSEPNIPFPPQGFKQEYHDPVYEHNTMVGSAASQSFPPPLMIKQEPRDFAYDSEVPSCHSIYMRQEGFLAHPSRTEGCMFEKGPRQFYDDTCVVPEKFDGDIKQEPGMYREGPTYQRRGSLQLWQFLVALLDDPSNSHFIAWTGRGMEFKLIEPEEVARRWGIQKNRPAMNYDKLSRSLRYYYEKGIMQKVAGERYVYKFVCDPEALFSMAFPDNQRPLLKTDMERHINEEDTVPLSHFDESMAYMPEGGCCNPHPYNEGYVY
# Chain of ELF4 (Q99607 whole entry): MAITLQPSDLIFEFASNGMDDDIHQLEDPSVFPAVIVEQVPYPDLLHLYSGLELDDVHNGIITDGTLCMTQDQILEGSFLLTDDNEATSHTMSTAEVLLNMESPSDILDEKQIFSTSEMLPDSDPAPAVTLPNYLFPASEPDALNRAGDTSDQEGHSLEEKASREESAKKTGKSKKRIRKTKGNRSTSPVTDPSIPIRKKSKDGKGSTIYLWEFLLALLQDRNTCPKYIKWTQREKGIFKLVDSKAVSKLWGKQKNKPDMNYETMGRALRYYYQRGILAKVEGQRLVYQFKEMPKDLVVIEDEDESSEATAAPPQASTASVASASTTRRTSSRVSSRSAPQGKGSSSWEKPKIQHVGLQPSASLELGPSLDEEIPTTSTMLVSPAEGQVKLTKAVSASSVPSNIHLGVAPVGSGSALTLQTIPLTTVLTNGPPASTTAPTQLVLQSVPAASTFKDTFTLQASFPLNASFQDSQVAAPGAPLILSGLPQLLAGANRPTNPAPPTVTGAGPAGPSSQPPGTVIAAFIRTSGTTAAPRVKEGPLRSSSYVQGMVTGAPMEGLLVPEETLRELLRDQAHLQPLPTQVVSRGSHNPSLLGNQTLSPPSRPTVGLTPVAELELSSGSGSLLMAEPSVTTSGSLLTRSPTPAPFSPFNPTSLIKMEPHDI
# Chain of HSF1 (Q00613 whole entry): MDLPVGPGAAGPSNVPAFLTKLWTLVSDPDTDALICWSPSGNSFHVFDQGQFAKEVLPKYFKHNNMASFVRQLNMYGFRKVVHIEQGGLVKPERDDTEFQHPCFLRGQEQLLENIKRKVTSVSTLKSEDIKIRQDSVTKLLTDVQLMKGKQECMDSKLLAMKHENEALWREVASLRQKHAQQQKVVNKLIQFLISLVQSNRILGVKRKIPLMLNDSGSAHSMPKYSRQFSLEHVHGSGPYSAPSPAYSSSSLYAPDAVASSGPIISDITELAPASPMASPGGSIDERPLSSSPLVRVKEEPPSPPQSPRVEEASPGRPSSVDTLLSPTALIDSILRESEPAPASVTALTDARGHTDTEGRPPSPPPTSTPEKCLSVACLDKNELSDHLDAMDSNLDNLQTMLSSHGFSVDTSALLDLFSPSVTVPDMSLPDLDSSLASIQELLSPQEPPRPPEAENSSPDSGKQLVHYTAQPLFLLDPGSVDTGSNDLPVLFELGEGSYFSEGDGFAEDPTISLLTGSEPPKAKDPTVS
sequence,measurement,setting,value
CAATTA,binding signal,FLI1,"1.05 fold enrichment (6-mer frequency, TF over GST control)"
same,binding signal,ELK1,"1.11 fold enrichment (6-mer frequency, TF over GST control)"
same,binding signal,GABPA,"1.1 fold enrichment (6-mer frequency, TF over GST control)"
same,binding signal,ERG,"1.05 fold enrichment (6-mer frequency, TF over GST control)"
same,binding signal,ELF1,"1.1 fold enrichment (6-mer frequency, TF over GST control)"
same,binding signal,EHF,"1.07 fold enrichment (6-mer frequency, TF over GST control)"
same,binding signal,SPI1,"1.15 fold enrichment (6-mer frequency, TF over GST control)"
same,binding signal,SPIB,"1.16 fold enrichment (6-mer frequency, TF over GST control)"
same,binding signal,ELK3,"1.05 fold enrichment (6-mer frequency, TF over GST control)"
same,binding signal,FEV,"1.08 fold enrichment (6-mer frequency, TF over GST control)"
same,binding signal,ETV5,"1.16 fold enrichment (6-mer frequency, TF over GST control)"
same,binding signal,HSF1,"1.12 fold enrichment (6-mer frequency, TF over GST control)"
same,binding signal,SPIC,"1.05 fold enrichment (6-mer frequency, TF over GST control)"
same,binding signal,ELF4,"1.14 fold enrichment (6-mer frequency, TF over GST control)"
same,binding signal,ELK4,"1.05 fold enrichment (6-mer frequency, TF over GST control)"
same,binding signal,ETV2,"1.03 fold enrichment (6-mer frequency, TF over GST control)"
same,binding signal,ELF3,"1.22 fold enrichment (6-mer frequency, TF over GST control)"
same,binding signal,CRX,"1.25 fold enrichment (6-mer frequency, TF over GST control)"
same,binding signal,ETV1,"1.09 fold enrichment (6-mer frequency, TF over GST control)"

# Source: PMC7862700, “An all-to-all approach to the identification of sequence-specific readers for epigenetic DNA modifications on cytosine”
